Structures are written as SMILES. A number with no mark means an inactive call.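 Rule for the calls: active = viability at or under a set limit in both replicates, limit being median viability minus 3 SD (cut at about 48% in these data, passing the limit was not always enough); inconclusive = at or under the limit in just one replicate; inactive = at or above the limit in both replicates.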

The nature of the assay: growth inhibitors of H69AR lung tumor, primary screen, human, duplicate replicates (AID 580).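 Note: 100% = mean luminescence of untreated wells and 0% = no signal.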 Particulars: H69AR lung tumor cells viability, ATP luminescence, 72 h; at 10 µM; hits give low values.
On to `CC(C)(C)OC(=O)N1CCC(C(=O)N2CCCCCC2)CC1`, for which the viability (usually a read-out of living cells in per cent, often relative to untreated cells) is 107%.

`CC(NO)C(C)(C)NO` (centres undefined): the viability was 100%.

For `CCn1c(=O)cc(OCC(=O)Nc2cc(C)ccn2)c2ccccc21`, the viability was 86.4%.

Take `CCC(=O)N1CCc2cc(S(=O)(=O)CCC(=O)Nc3ccc(C)c(F)c3)ccc21`: the viability is 83.3%.

Consider `CCN(CC)S(=O)(=O)N1CCC(C(=O)NC2CCCc3ccccc32)CC1` (centres undefined), for which the viability is 90.5%.

Turning to `O=C(CN1C(=O)c2cccc3cccc1c23)N1CCN(c2ccccc2)CC1`, the viability was 113%.

For `CC(C)CCn1c(=O)c2ccccc2n2c(CN(C)Cc3ccccc3)nnc12`, the viability is 84.4%.

With `C=CCn1c(SCC(=O)NC23CC4CC(CC(C4)C2)C3)nc(O)cc1=O`, the viability was 92.9%.

As to `Nc1nnc(C(=O)c2ccccc2N)s1`, the viability is 96.3%.

As to `COc1ccc(CCNC(=O)C2CC(=O)N(c3ccccc3)C2)cc1OC` (centres undefined), the viability was 91.5%.

For the molecule `O=C(NCc1nnc(SCC(=O)N2CCCCCC2)o1)c1ccco1`, the viability is 111%.

For `COc1ccc(CNc2nc(NCc3ccc(OC)cc3)n(S(C)(=O)=O)n2)cc1`, the viability is 110%.

As to `CCCCc1c(O)nc(SCCN(C)C)n(-c2ccccc2)c1=O`, the viability is 102%.

Take `COc1ccc(C(=O)OC(COc2ccccc2)Cn2ccnc2)cc1` (centres undefined): the viability was 94.7%.

Turning to `O=S1(=O)CC(N2CCOCC2)c2ccccc21` (centres undefined), the viability was 103%.

For `CN(C)C(=O)N1CCCC(C(=O)NCc2ccccc2)C1` (centres undefined), the viability was 87.8%.

Take `O=C(NCc1ccco1)c1cnc2n(c1=O)CCS2`: the viability is 89.5%.

Consider `C#CC(CO)N(CCN(Cc1ccccc1)C(C#C)CO)Cc1ccccc1` (centres undefined), for which the viability was 90.3%.

`COC(=O)c1ccccc1NC(=O)C1CC(=O)N(c2ccc(F)cc2)C1` (centres undefined): the viability is 96%.

For the molecule `Cc1noc(NS(=O)(=O)c2ccc(N3C(=O)c4ccccc4C3=O)cc2)c1C`, the viability is 107%.

For the molecule `CCn1c(SCC(=O)c2ccc(F)cc2)nnc1-c1ccoc1C`, the viability was 106%.

Regarding `CCC(C)(C(=O)NC1CCCCC1)N(Cc1ccco1)C(=O)c1ccc2c(c1)OCO2` (centres undefined), the viability is 83.4%.

Take `CC(=O)c1cc(C#N)c(SCC(=O)OC(C)C)nc1C`: the viability is 61.2%.

For `CCOC(=O)c1c(C)[nH]c(C=Nc2ccccc2)c1O`, the viability was 101%.

These data come from PubChem BioAssay.
